# Compounds with a hit are over-represented: about 1.6% of the library has one in this group of screens.
# KCNQ2 enhance = enhances the rat KCNQ2 potassium channel; AID 2239; O88943; B-score at 10 µM; CHO-K1 KCNQ2, FluxOR thallium flux fluorescence; active compounds read high; 310,000 compounds, 0.54% hits;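 active = fluorescence ratio B-score at least 3 SD of library B-scores, with initial fluorescence B-score within 3 of them, cut at about 5.3 in these data; same plate scores as AID 2156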;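 note: B-score of peak minus minimum over baseline fluorescence ratio after K+ and Tl+ stimulus; positive B-score means potentiation of KCNQ2 with more thallium influx and brighter signal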
# KCNQ2 inh = KCNQ2 (rat) channel inhibition | AID 2156 | B-score at 10 µM | CHO-K1 KCNQ2, FluxOR thallium flux, 20 min; active compounds read low | O88943 | 310,000 compounds, 1.1% hits;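 active = fluorescence ratio B-score at most minus 3 library SDs, with starting brightness B-score within 2 library SDs, cut at about -5.5 in these data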
# KCNQ2 block conf = confirmation of rat KCNQ2 potassium channel inhibitors | KCNQ2-expressing cells, thallium flux, inhibition; active compounds read low | shares compounds with KCNQ2 inh | activity change, negative = inhibition, % at 10 µM | 1,000 compounds, 57% hits | AID 493025;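 note: 0% = vehicle wells and values are ratio percent relative to vehicle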
# KCNQ1 spec = selectivity of KCNQ2 inhibitors against human KCNQ1 | shares compounds with KCNQ2 inh | KCNQ1-expressing cells, FluxOR thallium flux fluorescence; active compounds read low | activity change, negative = inhibition, % at 10 µM | 1,000 compounds, 15% hits;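 active = activity change at least 3 SD of negative controls below their mean in both duplicate wells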;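 note: CHO cells stably transfected with KCNQ1 and depolarized by potassium stimulus; peak minus minimum fluorescence over baseline after thallium addition; 0% = vehicle negative control and -100% = blank without thallium stimulus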
# Target sequence (P51787 whole entry, looked up): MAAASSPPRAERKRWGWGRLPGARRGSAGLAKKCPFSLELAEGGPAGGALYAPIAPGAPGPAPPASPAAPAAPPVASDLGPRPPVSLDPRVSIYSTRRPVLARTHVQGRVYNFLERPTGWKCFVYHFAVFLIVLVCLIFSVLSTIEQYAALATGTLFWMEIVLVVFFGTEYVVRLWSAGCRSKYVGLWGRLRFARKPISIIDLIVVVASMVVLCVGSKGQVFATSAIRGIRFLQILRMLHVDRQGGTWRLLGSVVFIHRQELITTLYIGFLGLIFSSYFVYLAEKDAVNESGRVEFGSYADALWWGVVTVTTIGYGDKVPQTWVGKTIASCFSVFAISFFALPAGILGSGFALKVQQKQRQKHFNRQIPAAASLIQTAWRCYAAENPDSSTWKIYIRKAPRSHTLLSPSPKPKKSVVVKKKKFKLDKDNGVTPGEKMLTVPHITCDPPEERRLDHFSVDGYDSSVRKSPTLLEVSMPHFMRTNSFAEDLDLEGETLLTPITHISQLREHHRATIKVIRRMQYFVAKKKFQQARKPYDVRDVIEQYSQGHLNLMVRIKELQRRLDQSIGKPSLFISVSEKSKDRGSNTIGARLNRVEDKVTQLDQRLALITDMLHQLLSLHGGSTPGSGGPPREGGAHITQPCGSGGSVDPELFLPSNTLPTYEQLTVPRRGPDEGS
# CHO Tl ctr = counter-screen for KCNQ2 inhibitors: effect in parental CHO cells; shares compounds with KCNQ2 inh; thallium flux counter-screen; active compounds read low; activity change, % at 10 µM; 1,000 compounds, 14% hits;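 note: 0% = vehicle negative controls with stimulus buffer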
# KCNQ2 inh confirm = blocks rat KCNQ2 current in automated patch clamp; shares compounds with KCNQ2 inh; KCNQ2-expressing cells; calls only at 10 µM; 550 compounds, 49% hits; AID 588531
# An asterisk follows results filed as active; i = inactive; · = not tested or not shown; + = active, no number. Unless noted, the rule behind the calls is not given here.
SMILES,KCNQ2 enhance,KCNQ2 inh,KCNQ2 block conf,KCNQ1 spec,CHO Tl ctr,KCNQ2 inh confirm
O=C(COc1ccccc1-c1ccccc1)NCc1ccco1,-8.5,-8.5*,i,i,i,·
CN(C(=O)CSc1nnc(-c2cccnc2)n1-c1ccccc1F)C1CCS(=O)(=O)C1 (centres undefined),·,i,·,·,·,·
COc1ccc(-c2cc(C(=O)N3CCCCCC3)c3ccccc3n2)c(OC)c1,·,i,·,·,·,·
COc1ccc(C2NC(=O)NC(c3ccccc3)=C2c2nc3ccccc3s2)cc1 (centres undefined),2,i,·,·,·,·
Cc1ccc(NC(=S)NC2CCCCC2)cc1S(=O)(=O)N(C)C,·,i,·,·,·,·
Cn1c(NCc2c[nH]c3ccccc23)nc2ccccc21,·,i,·,·,·,·
COc1cccc(NC(=O)C(NC2CCCC2)c2ccccc2)c1 (centres undefined),·,i,·,·,·,·
O=C(Nc1cccnc1)c1cc(-c2cccc(Br)c2)nc2ccccc12,-6.7,-6.7*,-28%*,i,i,i
Cc1nn(C)c(C(=O)Sc2ccccc2)c1[N+](=O)[O-],-7.9,-7.9*,-33%*,i,i,i
CC(=O)c1cnc2c(-c3ccccc3)c(C)nn2c1C,·,i,·,·,·,·
Nc1nonc1C(=O)N/N=C/c1ccc(-c2cccc(C(=O)O)c2)o1,·,i,·,·,·,·
CCOc1cc(CNCCc2ccc(S(N)(=O)=O)cc2)cc(Cl)c1OCc1ccccc1,-9.4,-9.4*,-30%*,i,i,i
O=C(CCNC(=O)C1CCN(S(=O)(=O)c2ccc(F)cc2)CC1)NCc1cccnc1,·,i,·,·,·,·
CCOC(=O)N1CCC(n2c(SCC(=O)NCc3ccccc3)nc3ccccc3c2=O)CC1,·,i,·,·,·,·
CC(=O)N(CCC(Cc1ccccc1)c1ccc2c(c1)OCO2)Cc1ccccc1F (centres undefined),-7.2,-7.2*,-35%*,i,i,i
COc1ccc(-c2nn(CCC#N)cc2C(=O)Nc2cccc(C(=O)O)c2)cc1OC,0.46,i,·,·,·,·
COc1ccc(-c2cc(C(=O)Nc3ccccc3N3CCOCC3)c3ccccc3n2)cc1OC,-8.2,-8.2*,-38%*,-35%*,-28%*,+
Brc1cccc(/C=N/Nc2nc(N3CCCCC3)nc(N3CCCCC3)n2)c1,-6.9,-6.9*,-19%*,i,i,i
CCOc1ccc(-c2nc(CSCC(=O)NC3CCCc4ccccc43)c(C)o2)cc1 (centres undefined),-8.8,-8.8*,-40%*,-37%*,-36%*,+
COc1ccc2c(c1)CCc1c-2nc2ccccc2c1N1CCOCC1,·,i,·,·,·,·
CC12CC(NC(=O)N1c1cccc(C(=O)N3CCN(c4ccccc4)CC3)c1)c1ccccc1O2 (centres undefined),-7.3,-7.3*,i,i,i,·
CC(C)(C)c1cccc(OCCCSc2ncccn2)c1,-9.2,-9.2*,i,i,i,·
O=C(O)c1ccc2nc(-c3ccco3)c(-c3ccco3)nc2c1,·,i,·,·,·,·
CC(=O)Nc1ccc(Cl)c(-c2nc3ncccc3o2)c1,0.02,i,·,·,·,·
CCOC(=O)c1c(-c2cccs2)csc1NC(=O)CCCC(=O)O,0.46,i,·,·,·,·
SMILES,KCNQ2 enhance,KCNQ2 inh,KCNQ2 block conf,KCNQ1 spec,CHO Tl ctr,KCNQ2 inh confirm
O=C(NNC(=O)c1ccc(Cl)c(Cl)c1)c1cccnc1,·,i,·,·,·,·
C=C[C@@]1(C)CC(=O)[C@]2(O)[C@@]3(C)[C@@H](O)CCC(C)(C)[C@@H]3[C@H](OC(C)=O)[C@H](O)[C@@]2(C)O1,5.1,i,·,·,·,·
NS(=O)(=O)c1ccc(-c2cccc(/C=C3\SC(=O)NC3=O)c2)cc1,0.29,i,·,·,·,·
O=C(NCc1ccco1)c1ccc(C(F)(F)F)cc1,1,i,·,·,·,·
Cc1nnc(SCC(=O)Nc2cc(C(F)(F)F)ccc2N2CCOCC2)o1,0.41,i,·,·,·,·
Cc1nn(C)c(C)c1CCC(=O)NC1CC(C)(C)Cc2c1cnn2-c1ccccc1 (centres undefined),0.67,i,·,·,·,·
CCOC(=O)c1c(C)n(-c2ccc(C)cc2)c2ccc(OCC(O)CNCCCO)cc12 (centres undefined),-11,-11*,i,i,i,·
CC(C)(C)n1nnnc1C(c1ccccn1)N(Cc1ccccc1)Cc1ccc(Cl)cc1 (centres undefined),-7.7,-7.7*,-28%*,i,i,i
C(=N\Nc1nc(N2CCCCC2)nc(N2CCCCC2)n1)/c1c[nH]c2ccccc12,-9.3,-9.3*,-36%*,i,i,+
COc1ccc(S(=O)(=O)N2CCC(C(=O)NCc3ccncc3)CC2)cc1,·,i,·,·,·,·
COCCN(C(=O)Cc1cccs1)C(C(=O)NCc1ccc(OC)cc1)c1ccc(C(C)C)cc1 (centres undefined),-8.6,-8.6*,-35%*,i,i,+
O=C(NCc1ccc(Cl)cc1Cl)C1CC(=O)N(Cc2ccccc2)C1 (centres undefined),2.2,i,·,·,·,·
COc1ccc(NC(=S)N(Cc2ccccn2)Cc2ccccc2Cl)cc1,-7.9,-7.9*,i,i,i,·
CC(C)c1ccc(NC(=O)CN2C(=O)COc3ccc(S(=O)(=O)N4CCOCC4)cc32)cc1,0.01,i,·,·,·,·
Cc1ccc(SCCNC(=S)Nc2cc(C)cc(C)c2)cc1,·,i,·,·,·,·
O=[N+]([O-])c1cc2cccnc2c2ncccc12,·,i,·,·,·,·
O=S(=O)(c1ccc2ccccc2c1)N(CC(O)COCc1ccco1)c1ccccc1 (centres undefined),-8.9,-8.9*,-20%*,i,i,+
COc1ccc(-c2cc(C(=O)N(C)Cc3ccccc3F)c3ccccc3n2)cc1OC,·,i,·,·,·,·
COC(=O)c1cccc(Nc2c3c(nc4ccccc24)CCC3)c1,-6.6,-6.6*,-26%*,i,i,+
Cc1ccc(C(=O)N=c2sccn2C)o1,·,i,·,·,·,·
CCOC(=O)N1CCC(n2c(SCC(=O)NCCC3=CCCCC3)nc3ccccc3c2=O)CC1,-7.5,-7.5*,i,i,i,·
COc1ccc(CCN(Cc2cc3cc(C)cc(C)c3nc2Cl)C(=O)C2CC2)cc1,-8.6,-8.6*,-32%*,i,i,i
Cc1cccc(CS(=O)(=O)Cc2ccc(C(=O)NC3CCCCCC3)o2)c1,0.43,i,·,·,·,·
Cc1cc(Oc2cc(N)cc([N+](=O)[O-])c2)ccc1Cl,0.24,i,·,·,·,·
O=C(c1ccncc1)N(c1ccc2oc3c(c2c1)CCCC3)S(=O)(=O)c1cccc([N+](=O)[O-])c1,·,i,·,·,·,·
SMILES,KCNQ2 enhance,KCNQ2 inh,KCNQ2 block conf,KCNQ1 spec,CHO Tl ctr,KCNQ2 inh confirm
CNc1ccccc1C(=O)OC(C)C(=O)Nc1ccc(Cl)cn1 (centres undefined),0.65,i,·,·,·,·
O=C(NC(=S)NCc1ccc(-c2nc3ccccc3s2)cc1)c1ccco1,0.1,i,·,·,·,·
O=C(CSc1ccc(Cl)cc1)N1CCN(c2c(Cl)cccc2[N+](=O)[O-])CC1,-8.2,-8.2*,i,i,i,·
CCOCCc1nnc(NC(=O)CCS(=O)(=O)c2ccccc2)s1,·,i,·,·,·,·
CN(C)CCNC(=O)/C(=C/c1ccc(-c2ccc(Cl)cc2Cl)o1)NC(=O)c1ccccc1,-9.5,-9.5*,-39%*,-35%*,-33%*,·
Nc1nc(-c2cccnc2)nc2sc3c(c12)CCCC3,3.5,i,·,·,·,·
CCOCCCNC(=O)CCN1C(=O)c2ccccc2Sc2ncccc21,1.9,i,·,·,·,·
O=C(CCn1c(=O)oc2ccccc21)N(Cc1ccccc1)c1ccccc1,-11,-11*,-32%*,i,i,+
O=[N+]([O-])c1ccc(NC(=S)NCC(c2cccnc2)N2CCOCC2)cc1 (centres undefined),0.58,i,·,·,·,·
O=C(NNC1=Nc2cccc3cccc1c23)c1ccc(Br)cc1,0.32,i,·,·,·,·

# Assay outcomes from PubChem BioAssay.
